Assay results from PubChem BioAssay (Tox21).
Where “and” joins values, the source holds several entries; their conditions need not be identical. Identical values can stand only once. Unmarked numbers belong to inactive results. Records with an inconclusive call do not appear. Entries that show only a call come without a potency. Calls of active or inactive are those of the source. Unless noted, the call rests on the fitted dose curve; in most records, active means well fitted curve in the direction sought with a large enough effect in the repeat runs; inconclusive means weak or mixed curves; inactive means no such curve, though single readings can be large; an effect the other way counts as inactive or inconclusive.

What was measured:
[1] = qHTS assay for small molecule agonists of the p53 signaling pathway - cell viability (AID 651633; calls by dose curve; further: nearly all actives have a fitted effect of over 30% in size; further: potency means the concentration at half of the fitted maximal effect)
In short: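 p53RE-bla cells, seeded at 4,000 per well and rested 5 h at 37 C/5% CO2, received compounds in DMSO for 16 h at 37 C. CellTiter-Glo was then added, and luminescence was read after 30 min at room temperature to gauge cytotoxicity.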

[2] = qHTS assay for small molecules that induce genotoxicity in human embryonic kidney cells expressing luciferase-tagged ATAD5 - cell viability (AID 651634; calls by dose curve; further: nearly all actives have a fitted effect of over 25% in size; further: potency means the concentration at half of the fitted maximal effect)
In short: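 Cells (HEK293T, luciferase-tagged ATAD5) are seeded at 2,000 per well, dosed with compound or DMSO vehicle, and incubated 15.5 hr at 37C and 5% CO2. CellTiter-Fluor is added for 30 min before fluorescence is measured.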

[3] = qHTS assay for small molecule disruptors of the mitochondrial membrane potential (AID 720635); further: potency means the concentration at half of the fitted maximal effect
In short: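 HepG2 cells (2,000/well) attached overnight at 37C, then took compound for 1 hr at 37C, 5% CO2. Mito-MPS dye was added for 30 min; fluorescence was read at 490/535 nm (monomers) and 540/590 nm (aggregates).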

[4] = qHTS assay to test for compound auto fluorescence at 590 nm (red) in HepG2 cells (AID 720674)
In short: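 Compound auto-fluorescence is scored relative to Rose Bengal sodium, measured at 540/590 nm in live HepG2 cultures after 1 hr compound contact (37 C, 5% CO2).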

[5] = qHTS assay to test for compound auto fluorescence at 535 nm (green) in HepG2 cells (AID 720675)
[6] = qHTS assay to test for compound auto fluorescence at 590 nm (red) in HEK293 cells (AID 720679)
In short: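 HEK293 cells (2,000/well, 10% dialyzed FBS) attached 4-5 hr, then dosed with compound or DMSO and incubated overnight at 37C, 5% CO2. Red fluorescence read at 540/590 nm, Rose Bengal sodium as reference fluorophore.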

[7] = qHTS assay to test for compound auto fluorescence at 460 nm (blue) in HEK293 cells (AID 720678)
In short: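 HEK293 cells (2,000/well, medium with 10% dialyzed FBS) attached 4-5 hr, then exposed to compound overnight at 37C, 5% CO2. Blue fluorescence read at 405/460 nm, with triamterene as reference fluorophore.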

[8] = qHTS assay for small molecule disruptors of the mitochondrial membrane potential - cell viability (AID 720634; calls by dose curve; further: nearly all actives have a fitted effect of over 20% in size; further: potency means the concentration at half of the fitted maximal effect)
In short: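 Cytotoxicity was measured by ATP quantitation in HepG2 wells that had first been treated with compound for 1 hr and stained with m-MPI dye; CellTiter-Glo incubation was 30 min at room temperature.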

## CC(C)(O)c1cnn2c(-c3ccc(F)c(-c4c(F)cccc4C#N)c3)cnc2n1
[1]
  Potency: inactive
[2]
  Potency: inactive
[3]
  Potency: 19.3 µM (active)
[4]
  outcome: inactive
[5]
  outcome: inactive
[6]
  outcome: inactive

## Nc1ccc(Cc2ccc(N)c(Cl)c2)cc1Cl
[2]
  Potency: inactive
[3]
  Potency: 59.1 µM (active)
[4]
  outcome: inactive
[5]
  outcome: inactive
[6]
  outcome: inactive

## CC(=O)[O-].CC(=O)[O-].O.O.[Cd+2]
[2]
  Potency: 0.214 µM (active)
[4]
  outcome: inactive
[7]
  Potency: inactive
[6]
  outcome: inactive

## C[C@H]1O[C@@H](O[C@H]2[C@@H](O)C[C@H](O[C@H]3[C@@H](O)C[C@H](O[C@H]4CC[C@@]5(C)[C@H](CC[C@@H]6[C@@H]5CC[C@]5(C)[C@@H](C7=CC(=O)OC7)CC[C@]65O)C4)O[C@@H]3C)O[C@@H]2C)C[C@H](O)[C@@H]1O
[1]
  Potency: 47.3 nM (active) and 12.3 nM (active)
[8]
  Potency: inactive
[3]
  Potency: 119 nM (active) and 97.5 nM (active)
[4]
  outcome: inactive
[5]
  outcome: inactive
[7]
  Potency: inactive
[6]
  outcome: inactive

## O=C(O)C1C2CCC(O2)C1C(=O)O (stereo not drawn)
[1]
  Potency: inactive
[4]
  outcome: inactive
[5]
  outcome: inactive
[7]
  Potency: inactive
[6]
  outcome: inactive

## Nc1ccccc1C(=O)OC/C=C/c1ccccc1
[2]
  Potency: inactive
[3]
  Potency: 19.4 µM (active)
[4]
  outcome: inactive
[7]
  Potency: inactive
[6]
  outcome: inactive

## C=CC(=O)OCCCCOC(=O)C=C
[8]
  Potency: inactive
[3]
  Potency: inactive
[4]
  outcome: inactive
[5]
  outcome: inactive
[7]
  Potency: inactive
[6]
  outcome: inactive

## CC1(c2ccc(Oc3ccccc3)cc2)OC(=O)N(Nc2ccccc2)C1=O (stereo not drawn)
[3]
  Potency: 3.88 µM (active)
[4]
  outcome: inactive
[5]
  outcome: inactive
[7]
  Potency: inactive
[6]
  outcome: inactive

## C[C@H]1CC[C@@H]2[C@@H](C)[C@H]3[C@H](C[C@H]4[C@@H]5CC=C6CC(O[C@@H]7O[C@H](CO)[C@H](O)[C@H](O[C@@H]8O[C@H](CO)[C@@H](O)[C@H](O)[C@H]8O)[C@H]7O[C@H]7O[C@@H](C)[C@H](O)[C@@H](O)[C@H]7O)CC[C@]6(C)[C@H]5CC[C@]34C)N2C1 (stereo partly drawn)
[8]
  Potency: 18.8 µM (active) and 70.8 µM (active)
[3]
  Potency: 18.8 µM (active) and 35.5 µM (active)
[4]
  outcome: inactive
[5]
  outcome: inactive
[7]
  Potency: inactive
[6]
  outcome: inactive

## CC1(C)C(/C=C(\Cl)C(F)(F)F)C1C(=O)OC(C#N)c1cccc(Oc2ccccc2)c1 (stereo not drawn)
[3]
  Potency: 34.9 µM (active)
[4]
  outcome: inactive
[5]
  outcome: inactive
[7]
  Potency: inactive
[6]
  outcome: inactive

## N#CCCC(Br)(C#N)CBr (stereo not drawn)
[1]
  Potency: inactive
[3]
  Potency: 61.1 µM (active)
[4]
  outcome: inactive
[5]
  outcome: inactive
[7]
  Potency: inactive
[6]
  outcome: inactive

## Oc1c(Br)c(Br)c(Br)c(Br)c1Br
[1]
  Potency: 17.3 µM (active)
[8]
  Potency: inactive
[3]
  Potency: 2.45 µM (active)
[4]
  outcome: inactive
[5]
  outcome: inactive
[7]
  Potency: inactive
[6]
  outcome: inactive

## C[C@@H]1CC[C@@]2(OC1)O[C@H]1[C@@H](O)[C@H]3[C@@H]4CC[C@H]5C[C@@H](O[C@@H]6O[C@H](CO)[C@H](O[C@@H]7O[C@H](CO)[C@@H](O)[C@H](O[C@@H]8OC[C@@H](O)[C@H](O)[C@H]8O)[C@H]7O[C@@H]7O[C@H](CO)[C@@H](O)[C@H](O[C@@H]8O[C@H](CO)[C@@H](O)[C@H](O)[C@H]8O)[C@H]7O)[C@H](O)[C@H]6O)[C@H](O)C[C@]5(C)[C@H]4CC[C@]3(C)[C@H]1[C@@H]2C
[1]
  Potency: 23 µM (active)
[8]
  Potency: 18.3 µM (active)
[3]
  Potency: 4.59 µM (active)
[4]
  outcome: inactive
[5]
  outcome: inactive
[7]
  Potency: inactive
[6]
  outcome: inactive

## O=[N+]([O-])O.O=[N+]([O-])O.[Cd]
[2]
  Potency: 1.22 µM (active)
[4]
  outcome: inactive
[5]
  outcome: inactive
[7]
  Potency: inactive
[6]
  outcome: inactive

## CC(C)(C)c1ccc(CSc2cnn(C(C)(C)C)c(=O)c2Cl)cc1
[1]
  Potency: inactive
[8]
  Potency: 24.3 µM (active)
[3]
  Potency: 7.7 µM (active)
[4]
  outcome: inactive
[7]
  Potency: inactive
[6]
  outcome: inactive

## CC[C@H](C)[C@H]1O[C@]2(C=C[C@@H]1C)C[C@@H]1C[C@@H](C/C=C(\C)[C@@H](O[C@H]3C[C@H](OC)[C@@H](O[C@H]4C[C@H](OC)[C@@H](O)[C@H](C)O4)[C@H](C)O3)[C@@H](C)/C=C/C=C3\CO[C@@H]4[C@H](O)C(C)=C[C@@H](C(=O)O1)[C@]34O)O2
[1]
  Potency: 14.4 µM (active)
[8]
  Potency: inactive
[3]
  Potency: 28.7 µM (active)
[4]
  outcome: inactive
[5]
  outcome: inactive
[6]
  outcome: inactive

## O=c1[nH]c2ccccc2n1CCCN1CCC(n2c(=O)[nH]c3cc(Cl)ccc32)CC1
[1]
  Potency: inactive
[8]
  Potency: inactive
[3]
  Potency: inactive
[4]
  outcome: inactive
[5]
  outcome: inactive
[7]
  Potency: inactive
[6]
  outcome: inactive

## N#C/C=C/C#N
[1]
  Potency: inactive
[8]
  Potency: inactive
[4]
  outcome: inactive
[5]
  outcome: inactive
[7]
  Potency: inactive
[6]
  outcome: inactive

## C[C@@H]1O[C@@H](O[C@H]2C[C@@H](O)[C@]3(CO)[C@H]4[C@H](O)C[C@]5(C)[C@@H](C6=CC(=O)OC6)CC[C@]5(O)[C@@H]4CC[C@]3(O)C2)[C@H](O)[C@H](O)[C@H]1O
[1]
  Potency: 33.5 nM (active) and 53.1 nM (active) and 20.6 nM (active)
[2]
  Potency: 59.6 nM (active) and 37.6 nM (active) and 32.6 nM (active)
[4]
  outcome: inactive
[5]
  outcome: inactive
[6]
  outcome: inactive

## Clc1ccc(C(c2ccc(Cl)cc2)C(Cl)(Cl)Cl)cc1
[1]
  Potency: 26.6 µM (active) and 48.9 µM (active) and 27.3 µM (active)
[8]
  Potency: inactive
[3]
  Potency: 21.1 µM (active) and 19.5 µM (active) and 15.4 µM (active)
[4]
  outcome: inactive
[5]
  outcome: inactive
[7]
  Potency: inactive
[6]
  outcome: inactive

## C[C@]12CC[C@H]3[C@@H](CCC4=CC(=O)CC[C@@]43C)[C@@H]1CC[C@@H]2O
[1]
  Potency: inactive
[8]
  Potency: inactive
[4]
  outcome: inactive
[5]
  outcome: inactive
[7]
  Potency: inactive
[6]
  outcome: inactive

## CC(=O)[O-].CC(=O)[O-].[Hg+2]
[1]
  Potency: 1.93 µM (active)
[4]
  outcome: inactive
[5]
  outcome: inactive
[6]
  outcome: inactive

## CC(=O)[O-].[Tl+]
[1]
  Potency: 43.5 µM (active)
[4]
  outcome: inactive
[5]
  outcome: inactive
[6]
  outcome: inactive

## CN(C)S(=O)(=O)N(SC(F)(Cl)Cl)c1ccccc1
[8]
  Potency: 61.1 µM (active)
[3]
  Potency: 4.86 µM (active)
[4]
  outcome: inactive
[5]
  outcome: inactive
[7]
  Potency: inactive
[6]
  outcome: inactive

## CCOP(=O)(NC(C)C)Oc1ccc(SC)c(C)c1 (stereo not drawn)
[4]
  outcome: inactive
[5]
  outcome: inactive
[7]
  Potency: inactive
[6]
  outcome: inactive

## CC(C)[C@H](C(=O)OC(C#N)c1cccc(Oc2ccccc2)c1)c1ccc(OC(F)F)cc1 (stereo partly drawn)
[3]
  Potency: 17.2 µM (active)
[4]
  outcome: inactive
[5]
  outcome: inactive
[7]
  Potency: inactive
[6]
  outcome: inactive

## CCOCn1c(-c2ccc(Cl)cc2)c(C#N)c(Br)c1C(F)(F)F
[1]
  Potency: 30.6 µM (active)
[3]
  Potency: 0.0486 µM (active)
[4]
  outcome: inactive
[5]
  outcome: inactive
[7]
  Potency: inactive
[6]
  outcome: inactive

## CCCSP(=O)(OCC)SCCC
[2]
  Potency: inactive
[8]
  Potency: inactive
[4]
  outcome: inactive
[5]
  outcome: inactive
[7]
  Potency: inactive
[6]
  outcome: inactive

## CC(C)C1CCC(Cc2ccc(Cl)cc2)C1(O)Cn1cncn1 (stereo not drawn)
[2]
  Potency: 53.9 µM (active)
[3]
  Potency: 15.2 µM (active)
[4]
  outcome: inactive
[5]
  outcome: inactive
[6]
  outcome: inactive

## CS(=O)(=O)c1ccc(C(=O)C2C(=O)CCCC2=O)c([N+](=O)[O-])c1
[1]
  Potency: inactive
[8]
  Potency: inactive
[3]
  Potency: 6.98 µM (active)
[4]
  outcome: inactive
[5]
  outcome: inactive
[7]
  Potency: inactive
[6]
  outcome: inactive

## CCCCN(CCCC)C(=S)[S-].CCCCN(CCCC)C(=S)[S-].[Zn+2]
[1]
  Potency: 9.44 µM (active) and 61.1 µM (active)
[8]
  Potency: inactive
[3]
  Potency: 27.3 µM (active)
[4]
  outcome: inactive
[5]
  outcome: inactive
[7]
  Potency: inactive
[6]
  outcome: inactive

## Cc1cc(SCc2sc(-c3ccc(C(F)(F)F)c(F)c3)nc2C)ccc1OCC(=O)O
[1]
  Potency: 48.6 µM (active)
[4]
  outcome: inactive
[5]
  outcome: inactive
[7]
  Potency: inactive
[6]
  outcome: inactive

## Fc1cccc(Cl)c1CCl
[2]
  Potency: inactive
[8]
  Potency: inactive
[4]
  outcome: inactive
[5]
  outcome: inactive
[7]
  Potency: inactive
[6]
  outcome: inactive

## CCOc1cc(C(C)(C)C)ccc1C1COC(c2c(F)cccc2F)=N1 (stereo not drawn)
[1]
  Potency: 41.6 µM (active)
[8]
  Potency: 29.5 µM (active)
[3]
  Potency: 16.6 µM (active)
[4]
  outcome: inactive
[5]
  outcome: inactive
[7]
  Potency: inactive
[6]
  outcome: inactive

## CCc1nn(C)c(C(=O)NCc2ccc(C(C)(C)C)cc2)c1Cl
[2]
  Potency: inactive
[8]
  Potency: 12.2 µM (active)
[3]
  Potency: 15.4 µM (active)
[4]
  outcome: inactive
[6]
  outcome: inactive

## Cc1cc(C(F)(C(F)(F)F)C(F)(F)F)ccc1NC(=O)c1cccc(I)c1C(=O)NC(C)(C)CS(C)(=O)=O
[1]
  Potency: inactive
[8]
  Potency: inactive
[3]
  Potency: 17.3 µM (active)
[4]
  outcome: inactive
[7]
  Potency: inactive
[6]
  outcome: inactive

## [Cd+2].[Cl-].[Cl-]
[2]
  Potency: 1.95 µM (active) and 1.22 µM (active)
[4]
  outcome: inactive
[6]
  outcome: inactive
